From PubChem BioAssay AID1259319 (Sanford-Burnham Center for Chemical Genomics, 2017)
About 1,800 (60%) of roughly 3,000 compounds were called active.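 The calls were made as follows: active = activation at or above a set limit, or at least 3 SD above the negative control mean; inactive = the rest.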 The set was probably picked from earlier hits. Not all results are given here.

molecular target: Nuclear receptor subfamily 1 group D member 1 (Homo sapiens) (UniProt P20393); assay: modulators of Rev-erb alpha DNA binding, confirmation, biochemical, FITC-DNA, fluorescence polarization, single point (AID 1259319); details: 90 min, at 25 µM, stronger effect = higher value;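 also: 0% = 35 nM protein with DMSO and 100% = 750 nM protein high control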
Sequence (P20393 whole entry, looked up): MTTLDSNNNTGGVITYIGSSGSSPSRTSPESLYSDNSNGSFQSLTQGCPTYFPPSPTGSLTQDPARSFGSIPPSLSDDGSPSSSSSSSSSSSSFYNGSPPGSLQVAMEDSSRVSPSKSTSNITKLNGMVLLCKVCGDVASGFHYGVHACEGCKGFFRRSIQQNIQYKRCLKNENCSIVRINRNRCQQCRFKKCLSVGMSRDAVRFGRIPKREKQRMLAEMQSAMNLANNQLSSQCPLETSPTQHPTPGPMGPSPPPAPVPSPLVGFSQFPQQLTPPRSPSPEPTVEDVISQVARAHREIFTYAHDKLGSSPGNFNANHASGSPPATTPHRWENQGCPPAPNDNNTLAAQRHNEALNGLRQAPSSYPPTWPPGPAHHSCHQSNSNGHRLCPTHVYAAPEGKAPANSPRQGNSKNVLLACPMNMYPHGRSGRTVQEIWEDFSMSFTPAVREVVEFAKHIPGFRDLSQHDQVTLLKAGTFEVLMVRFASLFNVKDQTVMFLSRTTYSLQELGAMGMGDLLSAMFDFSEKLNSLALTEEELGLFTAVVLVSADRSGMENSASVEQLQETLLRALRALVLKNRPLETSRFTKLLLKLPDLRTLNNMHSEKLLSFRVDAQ

activation, active:
CN1C(=O)c2ccc(C(=O)Nc3ccc(Br)cn3)cc2C1=O 30.1%
COC(=O)c1sc(NC(=O)c2ccc(OC)cc2OC)nc1C 24.1%
COc1ccc(-c2nnc3ccc(SCc4ccccc4)nn23)cc1 14.9%
N#Cc1ccccc1Sc1ccccc1C(=O)OCC(=O)NC1CCCCC1 35.9%
CCOC(=O)c1sc(=NC(=O)c2ccc(Br)cc2)n(C)c1C 26.1%
Cc1nc(SCC(=O)Nc2cc(C)on2)c2c3c(sc2n1)CCCC3 43.7%
C[n+]1ccc(/C=C/c2c[nH]c3ccccc23)cc1 136%
Cc1cc(C)c2c(-c3ccc(F)cc3)c(C#N)c(=O)n(C)c2n1 24.5%
Cc1sc2ncnc(N3CCC(C(=O)Nc4nc5ccc(Cl)cc5s4)CC3)c2c1C 51%
S=c1nccc(-c2cc(Cl)sc2Cl)[nH]1 36.6%
CCOC(=O)c1c(C)oc2cc(Br)c(OCC(N)=O)cc12 40.3%
COc1cccc(-n2c(SCC(=O)c3c[nH]c4ccccc34)nc3ccccc3c2=O)c1 30.8%
CCOc1nc(-c2ccc(OC)cc2)ccc1-c1noc(-c2cc(OC)c(OC)c(OC)c2)n1 22.3%
c1ccc(CSc2ncnc3c2sc2nc(N4CCOCC4)c4c(c23)CCCC4)cc1 93.6%
COc1ccc(CNC(=O)c2nnn(CC(=O)Nc3cc(C)cc(C)c3)c2N)cc1 21.9%
CC(C)Cn1c(CN(Cc2ccccc2)Cc2ccccc2)nc2c1c(=O)n(C)c(=O)n2C 48.3%
COc1ccc(-c2nn(C)c(=O)c3ccccc23)cc1NC(=O)COc1ccccc1 33.9%
N#Cc1c(-c2ccc(F)cc2)cc(C2CC2)nc1SCC(=O)c1cccs1 65.1%

activation, inactive:
COc1cc2c(cc1NC(=O)CN1CCN(S(=O)(=O)c3ccc(F)cc3)CC1)oc1ccccc12 3.46%
COc1cc(OC)c(N2CC(C(=O)Nc3cc(Cl)ccc3N3CCOCC3)CC2=O)cc1Cl (stereo unspecified) 1.79%
CC1(C)CC2CC(C)(CN2c2ncnc3ccc(Br)cc23)C1 (stereo unspecified) 14%
Cc1cccc(Nc2nc3c(S(=O)(=O)c4ccccc4)nnn3c3ccccc23)c1C 15.8%
Cc1nc(N2CCN(c3ccccn3)CC2)c2c(C)c(C(=O)Nc3ccc(F)c(Cl)c3)sc2n1 17.3%
COc1ccc(-n2nc(C(=O)NCC(=O)Nc3cccc(C)n3)c3ccccc3c2=O)cc1 10.2%
CCOc1cc(-c2cc(-c3ccc(OC)cc3)nc(N)c2C#N)ccc1O 13.9%
Cc1cc(N/C=C\C(=O)c2ccc(Cl)c(Cl)c2)no1 4.17%
